PubChem BioAssay
Values without a mark were called inactive. The rule behind the calls is not given here.

target: Pantothenate synthetase (Mycobacterium tuberculosis (strain ATCC 25618 / H37Rv)) (UniProt P9WIL5); assay: Recombinant Mtb pantothenate synthetase (PanC) inhibitors, coupled enzyme, confirmatory (AID 375); settings: coupled enzyme assay; at 10 µM, stronger effect = higher value;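 note: 0% = full reaction with vehicle and 100% = no enzyme background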
Sequence (P9WIL5 whole entry, looked up): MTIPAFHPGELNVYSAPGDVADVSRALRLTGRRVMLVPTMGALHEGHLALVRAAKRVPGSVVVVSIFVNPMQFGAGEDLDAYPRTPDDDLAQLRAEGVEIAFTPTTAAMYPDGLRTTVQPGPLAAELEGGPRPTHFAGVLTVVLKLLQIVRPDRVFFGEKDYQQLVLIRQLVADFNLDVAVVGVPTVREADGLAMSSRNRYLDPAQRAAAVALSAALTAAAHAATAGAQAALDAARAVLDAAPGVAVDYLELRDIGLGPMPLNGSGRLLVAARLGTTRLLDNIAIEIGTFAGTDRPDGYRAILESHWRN

Row | SMILES | inhibition [%]
1 | O=S(=O)(c1ccc(OCC(O)CN2CCN(c3ccccc3)CC2)cc1)N1CCOCC1 (stereo not given) | 7
2 | COc1ccc(CC(=O)Nc2cc(Cl)ccc2O)cc1 | 5
3 | O=C(Nc1ccccc1N1CCN(C(=O)c2ccc(Cl)cc2)CC1)c1cc2ccccc2o1 | 3
4 | CCC(=O)Nc1ccc(Cl)c(NC(=O)C(C)C)c1 | 3
5 | CCOC(=O)C(NC(=O)Nc1ccccc1)(OCC)C(F)(F)F (stereo not given) | 0
6 | CCn1c(CNc2ccc(OC)cc2)nnc1SCC(=O)c1ccc(OC)cc1 | 0
7 | COc1cc(C2CC(=O)NC3=C2C(=O)CC(C)(C)C3)ccc1O (stereo not given) | 0
8 | CNS(=O)(=O)c1cccc(C(=O)OCC(=O)c2cc(C)n(-c3ccc4c(c3)OCO4)c2C)c1 | 0
9 | CCCNC(=O)N1CCN(S(=O)(=O)c2ccc(C)c(C)c2)CC1 | 4
10 | CCc1cccc2c3c([nH]c12)C(CC)(CC(=O)O)OCC3 (stereo not given) | 0
11 | O=S(NCc1ccco1)C12CC3CC(CC(C3)C1)C2 (stereo not given) | 0
12 | Cc1ccc(-n2ncc3c(N4CCCC(C)C4)ncnc32)c(C)c1 (stereo not given) | 5
13 | O=C(CSc1ncccn1)NCc1ccccc1 | 0
14 | CCN(c1cccc(C)c1)S(=O)(=O)c1ccc2[nH]c(=O)c(=O)[nH]c2c1 | 7
15 | Cc1ccnc(NC(=O)C2CCCN(S(=O)(=O)c3cnc[nH]3)C2)c1 (stereo not given) | 0
16 | O=C(COC(=O)C1CCN(S(=O)(=O)c2cccs2)CC1)c1cc2ccccc2o1 | 0
17 | CCOC(=O)C1=C(CN2CCOCC2)NC(=O)NC1c1cc(C)ccc1C (stereo not given) | 2
18 | CCOC(=O)C(C)n1cnc2c(nnn2Cc2ccc(C)cc2)c1=O (stereo not given) | 0
19 | CCC(C(=O)O)n1c(C(F)(F)F)nc2ccccc21 (stereo not given) | 4
20 | COc1ccc(NC(=O)C23CCC(C)(C(=O)C2)C3(C)C)cc1 (stereo not given) | 0

Row | SMILES | inhibition [%]
21 | COc1cccc(CN2C(=O)C3(C(C#N)=C(N)OC4=C3C(=O)CCC4)c3ccccc32)c1 (stereo not given) | 0
22 | COc1ccc(-n2nc3cc(C)c(N)c(Br)c3n2)cc1 | 0
23 | CC(C)OC(=O)C1C2C=CC3(CN(Cc4cccs4)C(=O)C13)O2 (stereo not given) | 0
24 | CCn1c(CSc2ncccn2)nnc1SCC(=O)N1c2ccccc2CC1C (stereo not given) | 6
25 | CC(C(=O)N1CCc2ccccc21)N1CCc2ccccc2C1 (stereo not given) | 3
26 | Cc1cc(NCC2CCCO2)n2c(nc3ccccc32)c1C#N (stereo not given) | 1
27 | O=C(COc1ccc2ccccc2c1)N1CCCC1 | 8
28 | N#C/C(C(=O)N1CCOCC1)=C1/SC(Cc2ccccc2)C(=O)N1c1ccccc1 (stereo not given) | 0
29 | Cc1cc(N2C(=O)CC(N3CCN(c4ccc(C(=O)c5cccs5)cc4)CC3)C2=O)no1 (stereo not given) | 0
30 | CCOC(=O)CSc1nc2cccnc2n1-c1ccc(F)cc1 | 2
31 | COc1ccccc1N1CCN(C(=O)c2ccc(CS(=O)(=O)c3ccccc3OC)o2)CC1 | 8
32 | CC(NC(=O)c1ccccc1NC(=O)c1ccco1)C(=O)O (stereo not given) | 0
33 | O=C(Nc1nc2ccc(S(=O)(=O)N3CCCC3)cc2s1)C1CCCO1 (stereo not given) | 0
34 | CC(=O)O[C@H]1CSC[C@H]1NC(=O)c1ccccc1 | 0
35 | CCOC(=O)c1ccc(NCc2nc3ccccc3[nH]2)cc1 | 4
36 | Cc1nc2sc(C(c3cccc(F)c3)N3CCOCC3)c(O)n2n1 (stereo not given) | 0
37 | CCCCCOC(=O)CSc1nnc(-c2cc(OC)c(OC)c(OC)c2)o1 | 4
38 | Cc1cc2c(s1)c1cnn(CC(=O)NCCc3ccccc3)c(=O)c1n2C | 0
39 | O=C(NCCc1c[nH]c2ccccc12)c1ccc(S(=O)(=O)NCc2ccco2)cc1 | 0
40 | COC(=O)C(C)Sc1nc2c(c(=O)n(C)c(=O)n2C)n1Cc1cccc(C)c1 (stereo not given) | 2
